SMILES strings stand for the structures. Results filed as inconclusive are left out. The source made the active and inactive calls. Calls follow the shape of the dose curve; as a rule, active = well fitted curve in the direction sought with a large enough effect; inconclusive = small, poorly fitted or top-dose-only effect, or another doubt; inactive = no such curve, though single readings can be large or run the other way.

The source of these data is PubChem BioAssay AID687009 (National Center for Advancing Translational Sciences (NCATS), 2013).

The target of this test is Lysine-specific histone demethylase 1A (Homo sapiens) (UniProt O60341). The test can be described thus: qHTS Assay for Inhibitors of Human Jumonji Domain Containing 2E (JMJD2E): Counterscreen with LSD1. An excerpt:
The fine interplay among methylation states of several lysine residues on the tails of histone proteins is a major determinant of the transcriptional state of the associated DNA coding regions and is commonly referred to as the histone code. Histone lysine demethylases catalyze the removal of methyl groups from methylated lysine sidechains on histones H3 and H4, thus antagonizing the reactions catalyzed by histone lysine methyltransferases. […] In search for novel inhibitors of JMJD2E demethylase, a member of the largest set of histone demethylases belonging to the Fe(II) and 2-oxoglutarate oxygenase (2OG) superfamily, we performed a quantitative high-throughput screen (Inglese 2006) by using an assay which utilizes a trimethylated peptide substrate corresponding to a fragment of histone H3 (sequence ARKme3STGGK) with detection of the formaldehyde co-product in real time by a formaldehyde dehydrogenase (FDH) coupled reaction. […]
The assay was performed in a buffer containing 10 mM HEPES, Na pH 7.5, 5 mM MgCl2, 50 mM KCl, 0.01% Nonidet P-40, and 0.1% BSA. […] The plate was then centrifuged at 1,000 rpm for 15 seconds, and the fluorescence intensity was recorded on a ViewLux High-throughput CCD imager (Perkin-Elmer) using standard TAMRA optics (525 nm excitation and 598 nm emission). The plate was then incubated for 30 min at room temperature, and a second read on the ViewLux was performed. […]

Regarding `CN1CCN(c2cnc3c(O)ccc(C(=O)O)c3c2)CC1`, the outcome was inactive.
